The whole screen tested about 310,000 compounds, of which about 14,000 (4.5%) showed an effect of 50% or more. The effect is printed as a negative number. Only a selection was taken, and strong results are over-represented in it overall.
target: human ether-à-go-go-related gene (hERG) potassium channel (human, UniProt Q12809); test: primary screen, population patch clamp on CHO cells stably expressing hERG; higher = less effect of the substance
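Also: peak tail current of the secondary pulse compared with the same well before compound.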

Chain of human ether-à-go-go-related gene (hERG) potassium channel (Q12809 whole entry, looked up): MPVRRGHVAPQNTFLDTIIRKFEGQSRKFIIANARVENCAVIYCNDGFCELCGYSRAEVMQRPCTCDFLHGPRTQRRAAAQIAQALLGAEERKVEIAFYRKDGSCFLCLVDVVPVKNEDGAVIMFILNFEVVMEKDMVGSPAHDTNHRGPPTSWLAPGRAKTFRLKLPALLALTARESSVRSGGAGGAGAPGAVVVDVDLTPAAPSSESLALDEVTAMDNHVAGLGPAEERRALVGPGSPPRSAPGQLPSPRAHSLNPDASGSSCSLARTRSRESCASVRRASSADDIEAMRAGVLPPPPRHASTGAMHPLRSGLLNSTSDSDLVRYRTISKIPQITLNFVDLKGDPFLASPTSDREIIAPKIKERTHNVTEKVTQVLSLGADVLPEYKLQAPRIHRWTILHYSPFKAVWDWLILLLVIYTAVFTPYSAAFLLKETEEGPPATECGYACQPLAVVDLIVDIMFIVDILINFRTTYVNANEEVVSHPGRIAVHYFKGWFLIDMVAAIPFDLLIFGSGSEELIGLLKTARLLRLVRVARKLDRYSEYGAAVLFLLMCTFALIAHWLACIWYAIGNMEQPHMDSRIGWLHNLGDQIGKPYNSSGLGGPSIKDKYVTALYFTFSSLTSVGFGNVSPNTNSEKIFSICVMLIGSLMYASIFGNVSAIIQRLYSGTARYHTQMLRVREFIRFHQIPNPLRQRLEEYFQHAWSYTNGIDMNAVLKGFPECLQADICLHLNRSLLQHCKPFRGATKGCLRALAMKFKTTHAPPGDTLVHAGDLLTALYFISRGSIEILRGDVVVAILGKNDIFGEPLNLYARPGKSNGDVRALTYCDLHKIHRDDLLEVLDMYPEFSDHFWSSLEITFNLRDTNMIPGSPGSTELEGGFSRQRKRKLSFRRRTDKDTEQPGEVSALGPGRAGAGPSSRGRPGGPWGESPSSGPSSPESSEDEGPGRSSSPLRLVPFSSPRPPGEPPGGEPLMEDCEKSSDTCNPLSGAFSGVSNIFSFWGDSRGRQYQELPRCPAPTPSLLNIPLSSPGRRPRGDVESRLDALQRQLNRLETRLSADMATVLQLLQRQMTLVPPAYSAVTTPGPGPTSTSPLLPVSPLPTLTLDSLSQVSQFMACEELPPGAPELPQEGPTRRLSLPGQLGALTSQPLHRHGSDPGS

SMILES | hERG current change (%, negative = inhibition) at 10uM
CC(C)(C)N1[C@@H](CC(=O)O)c2cc(C(F)(F)F)ccc2S1(=O)=O | 11.2%
CCCN1C2CCCC1CC(NC(=O)c1ccccc1)C2 (stereo not shown) | -18.9%
CCN(CC(=O)Nc1cc(C)nn1-c1nc(C)cc(C)n1)Cc1ccccc1 | -42.8%
Cc1occc1C(=O)NNC(=O)CN1C(=O)NC(C)(c2ccccc2)C1=O (stereo not shown) | 19.1%
Cc1cc(Cl)c(S(=O)(=O)N2CCN(c3ccccn3)CC2)cc1OCC(=O)NC1CCCCC1 | -56.9%
O=C(CCNC(=O)c1ccccc1)NCCCc1ccccc1 | 6.54%
CN1CCN(C(=O)/C=C/c2ccccc2)CC1 | 4.5%
Cc1ccccc1C(=O)Nn1cnnc1 | 3.49%
CN(C)S(=O)(=O)c1cc(NC(=O)CN2CCN(c3ccccc3F)CC2)ccc1Cl | 5.43%
Cc1cc(C)c(S(=O)(=O)Nc2cccc3nsnc23)c(C)c1 | -3.18%
Cc1ccc2c(c1)N(C(=O)CCC(=O)NC1CCN(Cc3ccccc3)CC1)CC(C)O2 (stereo not shown) | -67.1%
COc1ccc(CNC(=O)Cn2nnc(-c3ccc(NC(=O)C4CCCCC4)cc3)n2)cc1 | 14%
COc1ccc(CC(=O)Nc2cc(NC(=O)Cc3ccc(OC)c(OC)c3)cc(C(=O)O)c2)cc1OC | 14.3%
CN(C(=O)CN1CC=C(c2ccccc2)CC1)c1c(N)n(Cc2ccccc2)c(=O)[nH]c1=O | 25.8%
O=C(Cn1[nH]c(=O)c2ccccc2c1=O)Nc1cccc(S(=O)(=O)N2CCCCCC2)c1 | -13.2%
CCc1ccc(CN2CCCC(CNC(=O)c3cccc(OC)c3OC)C2)cc1 (stereo not shown) | -54.1%
Cc1cccc(CN2CCN(Cc3cccc4nonc34)CC2CCO)n1 (stereo not shown) | -24.1%
CC(=O)N1c2ccc(S(=O)(=O)N(C)CC(=O)NC3CCCC3)cc2CC1C (stereo not shown) | -23.1%
COc1ccc(C2N(C(=O)c3ccccc3)CCN2C(=O)c2ccc(C)cc2)cc1 (stereo not shown) | -24.9%
CC1CCCN(CC(O)COc2ccc(Cl)cc2)C1.Cl (stereo not shown) | -69.2%
Cc1ccccc1OCC(=O)NC(=S)Nc1ccc(N2CCOCC2)c(Cl)c1 | 15.3%
COC(=O)c1cc2sc(Cl)cc2n1CC(=O)Nc1ccc(OC)c(OC)c1OC | -68.9%

SMILES | hERG current change (%, negative = inhibition) at 10uM
CCOc1ccc(NC(=O)c2ccc(N3CC4CC(C3)c3cccc(=O)n3C4)c(N)c2)cc1 (stereo not shown) | -21.7%
Cc1ccc(NC2(C(F)(F)F)N=C(c3ccccc3)NC2=O)nc1 (stereo not shown) | 18.4%
O=C(COCC(=O)N/N=C/c1ccccc1F)N/N=C/c1ccccc1F | -54.8%
c1ccc(CCN2CN=C(Nc3nc4ccccc4s3)NC2)cc1 | -1.49%
COc1cc(Br)c(CC(=O)NC2CC2)cc1OC | 17.8%
COc1ccc(N(CC(=O)NCCSCc2ccc(C)cc2)S(=O)(=O)c2ccccc2)cc1 | 3.04%
COc1ccccc1N1CCN(CCCNc2c(C)c(=O)n(C)c(=O)n2C)CC1 | -5.42%
C=CCn1c(SCCC#N)nnc1-c1ccncc1 | -4.28%
Cc1cc2oc(=O)c(CC(=O)NCCCN(C)C)c(C)c2c2occ(C(C)(C)C)c12 | -69.1%
CN(C)C(/C=C/Nc1ccc(F)cc1)=C(C#N)C#N | -8.47%
C#CCOCCOCCOCCNc1nc(N2CCN(C(=O)CCCCCCCCCCNC(=O)[C@H](CO)n3cc(CCCSC)nn3)CC2)nc(N2CCN(C(=O)CCCCCCCCCCNC(=O)[C@@H]([C@H](C)O)n3cc(C)nn3)CC2)n1 | 8.18%
COCCOc1ccc(C(F)(F)F)cc1NC(=O)c1ccc(C)cc1 | -0.151%
CCOC(=O)C(=O)Nc1ccc(S(=O)(=O)N2CCOCC2)cc1OC | 4.78%
COc1ccc(/C=C(\NC(=O)c2ccc(C)cc2)C(=O)NCCCn2ccnc2)cc1OC | 8.48%
CC(C)(C)c1ccc(-c2nnc(NC(=O)c3ccccc3)s2)cc1 | -13.6%
O=C(O)c1ccccc1OCc1ccccc1Cl | 6.55%
Cc1cccc2cc(CN(CCCO)C(=O)Nc3ccccc3Cl)c(=O)[nH]c12 | 5.32%
O=[N+]([O-])c1ccccc1NCc1ccc(Cl)cc1 | -19.5%
COc1ccc(NC(=O)C2CCC(=O)N2S(=O)(=O)c2ccc(C)cc2)c(OC)c1 (stereo not shown) | -11%
O=C1CCCCC/C1=N/Nc1ccc(OCc2ccccc2)cc1 | 17.3%
Cc1nn(-c2ccccc2)nc1C(=O)Nc1ccc2[nH]ncc2c1 | 6.02%

From PMC4336329 (PLoS ONE, 2015)
